D2 ag-1: agonists of human D2 dopamine receptor (beta-arrestin). P14416. DiscoveRx PathHunter D2 beta-arrestin, luminescence, 90 min; 100% = 57 uM dopamine signal. activation, % (concentration not given with the values). 360,000 compounds, 0.084% hits. AID 624465; in the data active = activation above about 40%; inconclusive = between about 15% and that limit
Target sequence (P14416 whole entry, looked up): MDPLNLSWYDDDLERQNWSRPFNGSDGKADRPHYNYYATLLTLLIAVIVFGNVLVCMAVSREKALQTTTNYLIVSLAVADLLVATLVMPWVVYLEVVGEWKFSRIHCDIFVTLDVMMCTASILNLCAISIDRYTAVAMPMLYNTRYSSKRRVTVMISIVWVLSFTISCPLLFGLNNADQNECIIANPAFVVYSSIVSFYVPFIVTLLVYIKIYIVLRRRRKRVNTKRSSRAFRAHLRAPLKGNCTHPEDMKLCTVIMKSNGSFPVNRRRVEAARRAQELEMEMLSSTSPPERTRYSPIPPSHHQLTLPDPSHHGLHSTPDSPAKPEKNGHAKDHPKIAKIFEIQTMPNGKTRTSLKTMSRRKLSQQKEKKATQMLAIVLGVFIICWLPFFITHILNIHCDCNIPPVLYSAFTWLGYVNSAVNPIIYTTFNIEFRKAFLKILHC
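Agonist mode: compounds alone added to overnight-plated D2 PathHunter cells for 90 min at 37 C, with 57 uM final dopamine (EC100) defining full response. Beta-arrestin recruitment detected by chemiluminescent reagent, read after 1 h at ambient temperature.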
D2 ag-2: activates the human D2 dopamine receptor | P14416 | HEK293 T-REx D2 cells, calcium flux agonist mode | activation, % at 2 µM | 340,000 compounds, 0.53% hits | AID 485358;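 active = activation over 3 SD above normal in the single-dose calcium agonist read, cut at about 30% in these data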
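HEK293 Trex D2 cells, tetracycline-induced, o/n 30 C 5% CO2; no-wash Ca dye, RT 30–90 min; 10-cycle baseline, 23 nl cpd added, kinetic Ca read 180 s; agonist hits = positive Ca response.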
D2 PAM-1: positive allosteric modulators of human D2 dopamine receptor; P14416; potentiation, % (concentration not given with the values); DiscoveRx D2 beta-arrestin cells, luminescence, 90 min; 100% = 57 uM dopamine signal; AID 624464; 360,000 compounds, 0.23% hits; in the data active = potentiation above about 50%; inconclusive = mostly about 30% to 49%
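PathHunter beta-arrestin assay in DiscoveRx D2 cells. Compounds were added with an EC20 of dopamine (50 nM final) for 90 min at 37 deg C. Luminescence was read 1 h after detection reagent, with 57 uM dopamine as the EC100 control.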
D2 antagonist: antagonists of human D2 dopamine receptor | HEK293 TREx D2 cells, calcium flux, dopamine EC80 | inhibition, % at 10 µM | P14416 | 340,000 compounds, 2% hits | AID 485344; in the data active = inhibition above about 30%; inactive = below that, where a call was filed
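HEK293 T-REx D2 cells, tet-induced, calcium dye no-wash. Cpd pintool add, 180 s kinetic, then EC80 DA, 180 s kinetic. Ca flux read.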
D2 PAM-2: positively modulates the human D2 dopamine receptor allosterically; P14416; HEK293 T-REx D2, calcium flux, EC20 dopamine potentiation; potentiation, % at 10 µM; 340,000 compounds, 0.34% hits; AID 485347;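 active = potentiation over 3 SD above the plate norm, cut at about 30% in these data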
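Tetracycline-induced HEK293 T-REx cells force-coupled to calcium signalling expressed D2; compounds were pin-added after a 10 s baseline, read kinetically 180 s, then an EC20 dopamine challenge followed with a further 180 s calcium read.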
Numbers stand for hits; 0 = inactive; ? = inconclusive; - = not tested or not shown. Sampled rows, rich in hits. Any-hit rate of the full collection: about 2.4%.

SMILES | D2 ag-1 | D2 ag-2 | D2 PAM-1 | D2 antagonist | D2 PAM-2
O=C(O)/C=C/c1ccc(-c2cccc(C(F)(F)F)c2)o1 | 0 | 0 | 0 | 0 | 42.8
COc1ccc2[nH]c3c(c2c1)CCn1c-3nc2sc(C(=O)Nc3ccccc3)c(C)c2c1=O | - | 0 | - | 39.2 | 0
Cc1ccccc1CNC(=O)C1CCN(c2nnc(-n3c(C)ccc3C)s2)CC1 | - | 0 | - | - | 0
Cc1ccc(N=c2c([N+](=O)[O-])nn(-c3ccc4c(c3)OCCO4)n2O)cc1F | ? | 0 | 58 | 0 | 0
Cc1ccc(-n2nc(C(=O)N(C)c3ccc(C)c(C)c3)c3c4ccccc4n(C)c3c2=O)cc1 | - | 0 | - | - | 0
CC(Sc1nc2ccccc2c(=O)n1CCc1ccc(S(N)(=O)=O)cc1)C(=O)NC(N)=O (stereo not given) | 0 | 0 | 0 | 0 | 40
COc1ccc(N=Cc2ccccc2O)cc1 | 0 | - | 0 | - | -
CCc1cccc(CN2CCC(CNC(=O)Nc3ccc(Cl)cc3)CC2)c1 | 0 | 0 | 0 | 35.5 | 0
CCC(C)(C)NC(=O)C(c1cccn1C)N(C(=O)Cn1nnc2ccccc21)c1ccc(OC)cc1OC (stereo not given) | 0 | 0 | 0 | 30 | 0
CCOC(=O)C1CCN(C(=O)c2c(C)nn(-c3ccc(F)cc3)c2-n2cccc2)CC1 | - | 0 | - | - | 0
CC1CCc2c(sc3nnn(CC(=O)Nc4ccccc4Cl)c(=O)c23)C1 (stereo not given) | - | - | - | - | 0
CC(C)Sc1n[nH]c2nc3c(c(=O)n12)C1(CCCC1)Cc1ccccc1-3 | - | 0 | - | 55 | 0
CCCC12CN3CC(C)(CN(C1)C3c1ccc(CC)cc1)C2=O (stereo not given) | - | - | - | - | 0
Cn1cccc1-c1cc(C(=O)N/N=C/c2ccc(F)cc2)[nH]n1 | 0 | 0 | 0 | 60.6 | -
Cc1ccc(NC(=S)NC2CC3CCC(C2)N3Cc2ccco2)c(C)c1 (stereo not given) | 0 | 0 | 0 | 0 | 0
COc1cccc(-n2c(SCc3ccc(F)cc3)nc3c([nH]c4ccccc43)c2=O)c1 | - | 0 | - | - | 0
Cc1ccc(-n2ncc(C(=O)NC3CCCCC3)c2C2CCN(C(=O)OC(C)(C)C)CC2)cc1 | - | - | - | - | 0
CN(C)c1ccc(O)c2c1CC1CC3[C@@H](N(C)C)C(=O)C(C(N)=O)C(=O)[C@]3(O)C(=O)C1C2=O (stereo not given in full) | ? | - | 61 | - | -
CC(C)Cn1c(=O)c2sccc2n2c(CCCC(=O)NCCc3ccc(Cl)cc3)nnc12 | - | 0 | - | - | 0
CN1CCN(S(=O)(=O)c2cccc(C(=O)NC3(C)CCS(=O)(=O)C3)c2)CC1 (stereo not given) | 0 | 0 | 0 | 0 | 41
O=C(Nc1ccccc1N1CCOCC1)c1ccccc1NS(=O)(=O)c1ccc(F)c(F)c1 | 0 | 0 | 0 | 0 | 0
O=C(Nc1cccc(Cl)c1)c1ccc2c(c1)CCN2S(=O)(=O)c1ccccc1 | - | - | - | - | 0
CCN(Cc1ccccc1)Cc1ccc(OCc2ccccc2)cc1 | 0 | 0 | 0 | 31 | 0
CCc1ccccc1NC(=O)Cc1c(C(=O)O)[nH]c2ccc(Cl)cc12 | - | 0 | - | - | 0
CCOc1cc(C(=O)NCCN2CCOCC2)cc(OCC)c1OCC | 0 | 0 | 0 | 0 | 42
SMILES | D2 ag-1 | D2 ag-2 | D2 PAM-1 | D2 antagonist | D2 PAM-2
COc1ccc(N2CCN(C(=O)C3CCN(S(=O)(=O)c4cn(C)cn4)CC3)CC2)cc1 | - | 0 | - | - | 0
COc1ccc(C)cc1NC(=O)c1ccc2nc(Cc3ccccc3)oc2c1 | - | 0 | - | - | 0
O=C(c1ccc(Cl)c(S(=O)(=O)N2CCCCC2)c1)N1CCCCC1 | 0 | 0 | 0 | 0 | 0
C=CCNCCCOc1ccc(C(C)(C)c2ccccc2)cc1 | 0 | 0 | 0 | 0 | 0
CC(=O)c1ccc(NC(=O)N[C@@H](CC(C)C)C(=O)O)cc1 | 0 | 0 | 0 | 0 | 0
CCOC(=O)c1c(NC(=O)CSc2ncn[nH]2)sc(C(=O)NC)c1C | 0 | 0 | 0 | 0 | 0
COc1cccc(OC)c1OCCCN1CCC(Cc2ccccc2)CC1 | 0 | 0 | 0 | 89 | 0
COCCNCCCCOc1ccccc1-c1ccccc1 | 0 | 0 | 0 | 92 | 0
CCN1CCOC(=O)C1CC(=O)Nc1cc(Cl)ccc1OC (stereo not given) | - | 0 | - | - | 0
CC(C)NC(=O)c1ccc(C2SCC(=O)N2Cc2ccccc2)cc1 (stereo not given) | 0 | 0 | 0 | 50.3 | 0
COc1cc(/C=c2\s/c(=C(/C#N)C(=O)N3CCCC3)n(-c3ccccc3)c2=O)ccc1O | 0 | 39 | 0 | 0 | 0
CCC1CN(C(=O)Nc2ccc(Br)cc2F)c2ccccc2S1 (stereo not given) | - | 0 | - | - | 0
O=S(=O)(c1ccc(Cl)cc1)n1cccn1 | 0 | 0 | 0 | 40 | 0
CC(NC(=O)C1CCCN1C(=O)OC(C)(C)C)C(=O)OCc1ccccc1 (stereo not given) | 0 | - | 0 | - | -
Cc1ccc(-c2nn(-c3ccccc3)cc2CO)cc1 | 0 | 0 | 0 | 0 | 0
CCC(C)c1ccc(NC(=S)NC2CCN(Cc3ccccc3)CC2)cc1 (stereo not given) | 0 | - | 0 | - | 0
O=C(O)c1ccc([N+](=O)[O-])cc1 | 0 | - | 0 | - | -
CCCCN1C(=O)c2ccc(C(=O)N(C)CC(=O)Nc3ccc(OCC)c(OCC)c3)cc2C1=O | 0 | - | 0 | - | -
COc1ccc(-c2cc(C(F)(F)F)n3nc(C(=O)Nc4sc5c(c4C(=O)OC(C)C)CCC(C)C5)cc3n2)cc1 (stereo not given) | - | 0 | - | - | 0
COc1cc(C(C)=O)ccc1OCC(O)CN1CCN(c2ccc(C)cc2C)CC1 (stereo not given) | 0 | 0 | 0 | 0 | 0
CCN1CCN(C/C(C)=C/c2ccccc2)CC1 | 0 | 0 | 0 | 0 | 0
CC(=O)[C@@H]1[C@@H](C(=O)c2ccccc2)[C@]2(C(=O)Nc3ccccc32)[C@H]2C=Cc3cc(F)ccc3N12 | 0 | 0 | 0 | 0 | 0
CSc1cccc(NC(=O)CCCNC(=O)c2ccc(Cl)cc2)c1 | 0 | 0 | 0 | 45 | 0
COc1ccc(-c2cc(C(F)F)n3ncc(C(=O)N4CCN5CCCC5C4)c3n2)cc1 (stereo not given) | 0 | 0 | 0 | 51.8 | 0
CC(C)(C)OC(=O)N1CCC(c2c(C(=O)NCCN3CCOCC3)cnn2-c2ccc(F)cc2F)CC1 | - | 0 | - | - | 0
SMILES | D2 ag-1 | D2 ag-2 | D2 PAM-1 | D2 antagonist | D2 PAM-2
CC1Sc2ccc(S(=O)(=O)CCC(=O)Nc3ccc(C(C)C)cc3)cc2NC1=O (stereo not given) | 0 | 0 | 0 | 52 | 0
O=C1CCCc2c1cc(C(=O)Nc1ccc(Br)cn1)c(=O)n2-c1ccccc1 | 0 | 0 | 55 | 0 | 0
COc1ccc(CN2C3CCCC2CC(NC(=O)Nc2ccccc2)C3)cc1 (stereo not given) | 0 | 0 | 0 | 80 | 0
C/C(=N\NC(=O)c1ccncc1)c1cccc(NC(=O)c2ccc(C(C)(C)C)cc2)c1 | 0 | 0 | 0 | 0 | 0
CCc1nnc(SC(CC)C(=O)Nc2ccc(OC)c(Cl)c2)c2cc3occc3n12 (stereo not given) | - | 0 | - | - | 0
CCCCCNC(=O)C1CC=CCC1C(=O)O (stereo not given) | 0 | 0 | 0 | 36 | 0
COc1cc(CN2CCN(CCc3ccccc3)C(CCO)C2)cc(OC)c1 (stereo not given) | 0 | 0 | 0 | 0 | 0
O=C(Nc1cccc(F)c1)c1ccccc1 | 0 | 0 | 0 | 0 | 0
O=C1CC(N2CCOCC2)C(=O)N1c1ccccc1Cl (stereo not given) | 0 | 0 | 0 | 0 | 57
CC(C)CN1CCN(Cc2ccc(C#CC(C)(C)O)cc2)CC1CCO (stereo not given) | 0 | 0 | 0 | 33 | 0

Assay outcomes: PubChem BioAssay, National Center for Advancing Translational Sciences (NCATS)
